Measurements: PubChem BioAssay
The source made the active and inactive calls.

Columns and labels:
[1] = test system: PRMT1 (protein arginine N-methyltransferase 1); test: PRMT1 binders on small-molecule microarrays, primary screen, biochemical, small-molecule microarray, 635 nm fluorescence (AID 1088); details: small-molecule microarray binding, higher = more signal;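 further: binding of Prmt1 protein to compounds spotted on small-molecule microarray slides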
[2] = yeast growth modulation, basal conditions, primary screen, YJM789 clinical isolate, OD600, 24 h (AID 1089);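 further: growth of clinical yeast isolate S. cerevisiae YJM 789 seeded 1000 cells per well; test concentration not given here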; details: S. cerevisiae YJM789 growth, higher = more signal, called active from +8 up or from −8 down
[3] = fission yeast growth modulation, primary screen, strain 972, OD600, 24 h, no modulator (AID 1090);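 further: basal condition with compound alone and no growth modifier present; test concentration not given here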; details: S. pombe 972 growth, higher = more signal, called active from +8 up or from −8 down
[4] = S. cerevisiae growth modulation with rapamycin, primary screen, strain BY4716, OD600, 96 h (AID 1091); details: higher = more signal, called active from +8 up or from −8 down; further: test concentration not given here
[5] = biological target: Torsin-1A-interacting protein 2 (Homo sapiens) (UniProt Q8NFQ8); test: LULL1 binders on small-molecule microarray, primary screen, cell lysate, human LULL1 lysate, 635/667 nm fluorescence (AID 1092); details: hLULL1 lysate binding, 635 nm fluorescence, higher = more signal;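 further: probe is lysate of COS7 cells overexpressing human LULL1; score merges per-feature 667 nm fluorescence with signal-to-noise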
[6] = E. coli growth modulation, two-sided OD650, primary screen, E. coli filamentation project, strain DRC41, 24 h (AID 1093); details: OD650, 24 h, higher = more signal, called active from +8 up or from −8 down;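 further: MC1000 strain lacking acrAB efflux and sulA so SOS filamentation is blocked; test concentration not given here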
[7] = small-molecule microarray binders of probe aLefty2, primary screen, biochemical, biotinylated probe, 635/667 nm fluorescence (AID 1094); details: higher = more signal;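 further: score merges spot fluorescence near 667 nm with spot signal-to-noise ratio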
[8] = test system: Noggin (protein binding on small-molecule microarray); test: Noggin binders on small-molecule microarray, primary screen, biochemical, 635/667 nm fluorescence (AID 1095); details: 635 nm fluorescence, higher = more signal;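 further: score merges 667 nm feature fluorescence with signal to noise over triplicate slides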
[9] = biological target: Neurogenic locus notch homolog protein 3 (Homo sapiens) (UniProt Q9UM47); test: NOTCH3 binders on small-molecule microarray, primary screen, biochemical, 635/667 nm fluorescence (AID 1096); details: NOTCH3 binding, 635 nm fluorescence, higher = more signal
[10] = small-molecule microarray binders of probe aEGFR, primary screen, biochemical, biotinylated probe, 635/667 nm fluorescence (AID 1097); details: higher = more signal;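 further: probe is a biotinylated anti-EGFR antibody binding compounds printed on slides; score combines fluorescence near 667 nm and signal to noise of each spot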

Chain of Torsin-1A-interacting protein 2 (Homo sapiens) (Q8NFQ8 whole entry, looked up): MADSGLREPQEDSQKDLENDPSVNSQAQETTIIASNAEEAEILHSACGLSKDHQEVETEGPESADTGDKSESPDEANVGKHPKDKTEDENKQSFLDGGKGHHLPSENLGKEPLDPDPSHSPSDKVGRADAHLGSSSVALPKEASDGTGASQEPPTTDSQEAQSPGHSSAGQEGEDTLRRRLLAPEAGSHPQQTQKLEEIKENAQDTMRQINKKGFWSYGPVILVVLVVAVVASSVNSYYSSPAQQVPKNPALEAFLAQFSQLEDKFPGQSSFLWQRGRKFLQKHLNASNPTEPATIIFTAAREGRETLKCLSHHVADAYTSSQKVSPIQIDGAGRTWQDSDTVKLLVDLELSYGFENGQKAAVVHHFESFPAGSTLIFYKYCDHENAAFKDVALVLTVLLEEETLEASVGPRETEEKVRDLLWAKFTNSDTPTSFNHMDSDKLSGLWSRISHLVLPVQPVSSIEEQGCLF
Chain of Neurogenic locus notch homolog protein 3 (Homo sapiens) (Q9UM47 whole entry, looked up): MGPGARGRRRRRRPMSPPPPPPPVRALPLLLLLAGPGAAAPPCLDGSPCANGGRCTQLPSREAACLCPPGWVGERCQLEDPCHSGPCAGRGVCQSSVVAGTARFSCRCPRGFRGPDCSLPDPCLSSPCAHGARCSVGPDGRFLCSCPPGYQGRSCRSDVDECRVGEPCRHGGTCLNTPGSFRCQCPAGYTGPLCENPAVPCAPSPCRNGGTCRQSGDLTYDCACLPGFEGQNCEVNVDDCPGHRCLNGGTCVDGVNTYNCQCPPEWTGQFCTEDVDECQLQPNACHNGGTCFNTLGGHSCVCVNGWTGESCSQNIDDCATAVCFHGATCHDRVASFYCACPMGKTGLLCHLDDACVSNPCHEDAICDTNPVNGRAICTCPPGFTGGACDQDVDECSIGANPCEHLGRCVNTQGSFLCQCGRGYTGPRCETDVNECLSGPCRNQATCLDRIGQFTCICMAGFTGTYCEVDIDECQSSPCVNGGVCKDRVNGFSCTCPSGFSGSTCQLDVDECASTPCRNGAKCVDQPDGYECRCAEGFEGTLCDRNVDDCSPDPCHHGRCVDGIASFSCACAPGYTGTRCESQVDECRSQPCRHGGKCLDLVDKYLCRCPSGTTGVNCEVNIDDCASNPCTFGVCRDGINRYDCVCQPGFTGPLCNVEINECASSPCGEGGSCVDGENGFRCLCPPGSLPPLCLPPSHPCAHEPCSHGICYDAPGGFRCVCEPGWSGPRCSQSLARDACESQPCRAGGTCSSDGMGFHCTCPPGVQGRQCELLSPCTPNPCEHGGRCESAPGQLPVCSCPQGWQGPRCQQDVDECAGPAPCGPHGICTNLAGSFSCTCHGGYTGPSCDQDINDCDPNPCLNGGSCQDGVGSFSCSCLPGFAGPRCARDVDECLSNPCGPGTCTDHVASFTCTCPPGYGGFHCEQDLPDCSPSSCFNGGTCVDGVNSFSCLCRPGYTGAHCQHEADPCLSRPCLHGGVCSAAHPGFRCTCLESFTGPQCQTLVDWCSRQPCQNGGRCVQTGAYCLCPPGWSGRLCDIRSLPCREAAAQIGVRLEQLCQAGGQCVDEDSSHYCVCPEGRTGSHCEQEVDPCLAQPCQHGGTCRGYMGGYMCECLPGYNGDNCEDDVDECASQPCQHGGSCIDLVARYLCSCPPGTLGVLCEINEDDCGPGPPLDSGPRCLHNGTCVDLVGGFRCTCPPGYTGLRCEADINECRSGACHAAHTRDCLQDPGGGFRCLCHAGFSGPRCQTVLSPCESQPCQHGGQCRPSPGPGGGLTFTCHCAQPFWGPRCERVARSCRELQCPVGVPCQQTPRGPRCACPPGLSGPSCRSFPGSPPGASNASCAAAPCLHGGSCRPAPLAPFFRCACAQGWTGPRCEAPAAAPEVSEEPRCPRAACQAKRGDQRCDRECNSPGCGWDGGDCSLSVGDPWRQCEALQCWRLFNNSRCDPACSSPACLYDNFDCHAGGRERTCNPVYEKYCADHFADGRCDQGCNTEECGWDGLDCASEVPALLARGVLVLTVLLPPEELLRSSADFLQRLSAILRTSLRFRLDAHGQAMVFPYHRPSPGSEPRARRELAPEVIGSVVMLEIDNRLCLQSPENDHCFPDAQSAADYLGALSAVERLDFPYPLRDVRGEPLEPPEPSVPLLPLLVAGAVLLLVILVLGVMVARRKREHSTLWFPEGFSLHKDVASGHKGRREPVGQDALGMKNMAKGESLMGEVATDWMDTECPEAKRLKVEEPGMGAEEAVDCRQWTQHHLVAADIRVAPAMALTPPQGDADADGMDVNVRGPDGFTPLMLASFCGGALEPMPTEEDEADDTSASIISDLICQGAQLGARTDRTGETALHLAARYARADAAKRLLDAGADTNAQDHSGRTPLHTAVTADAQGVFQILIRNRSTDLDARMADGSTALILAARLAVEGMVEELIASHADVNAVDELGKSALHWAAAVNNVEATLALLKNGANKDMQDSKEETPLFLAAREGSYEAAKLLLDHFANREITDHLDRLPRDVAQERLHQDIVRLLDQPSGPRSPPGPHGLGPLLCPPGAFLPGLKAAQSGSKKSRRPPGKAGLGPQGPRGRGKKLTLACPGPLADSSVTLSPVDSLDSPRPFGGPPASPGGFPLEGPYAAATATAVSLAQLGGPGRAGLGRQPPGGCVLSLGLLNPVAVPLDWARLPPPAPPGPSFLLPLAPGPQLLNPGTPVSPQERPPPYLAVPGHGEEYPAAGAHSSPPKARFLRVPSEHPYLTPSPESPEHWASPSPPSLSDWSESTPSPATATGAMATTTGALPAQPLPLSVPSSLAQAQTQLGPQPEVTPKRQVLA

Row | SMILES | composite z-score [1] | z-score [2] | z-score [3] | z-score [4] | composite z-score [5] | z-score [6] | composite z-score [7] | composite z-score [8] | composite z-score [9] | composite z-score [10]
1 | COCCOC(=O)N1C(=O)[C@@]2(c3cc(C#Cc4ccc(OC)cc4)ccc31)[C@H](c1ccc(OCCO)cc1)N1[C@H](c3ccccc3)[C@H](c3ccccc3)OC(=O)[C@H]1[C@@H]2C(=O)N1CCN(c2ncccn2)CC1 | 1.55 | 2.92 (inactive) | 2.3 (inactive) | 7.54 (inactive) | 1.55 | 0.468 (inactive) | 0.127 | 1.06 | 1.08 | 0.178
2 | COc1cc(Br)cc(C(O)C2C=CC3C(=O)N(C)C(=O)C3N2N2CCCCC2)c1OC (stereo not given) | -0.962 | 0.733 (inactive) | 1.13 (inactive) | 1.73 (inactive) | 1.49 | -1.54 (inactive) | 0.118 | -1.27 | -0.702 | 0.0122
3 | CCCCCN1CC=CC23O[C@@H]4/C=C\CCC(C)OC(=O)C4[C@H]2C(=O)N(C(C)CO)[C@@H]3C1=O (stereo not given in full) | 1.09 | 0.255 (inactive) | 0.117 (inactive) | -0.562 (inactive) | 2.37 | 0.123 (inactive) | -0.238 | 0.0805 | 0.385 | -0.168
4 | O=C(NCCO)C1=C[C@H](Oc2ccccc2I)[C@@H](O)[C@H](N(Cc2ccco2)C(=O)Cc2ccccc2)C1 | -0.0355 | 0.528 (inactive) | 0.0689 (inactive) | 0.279 (inactive) | -0.298 | -0.546 (inactive) | -0.0279 | 0.535 | 0.271 | -0.0767
5 | COC(=O)[C@@]1(Cc2ccc(F)cc2)[C@H]2c3cc(C(=O)N4CCCC4)n(Cc4ccc(S(C)(=O)=O)cc4)c3C[C@H]2CN1C(=O)c1ccccc1 | -0.0384 | -0.13 (inactive) | 0.365 (inactive) | 1.48 (inactive) | 3.29 | -1.02 (inactive) | 0.267 | -0.771 | 1.02 | 0.123
6 | C=C[C@H](CO)NS(=O)(=O)c1ccc(Br)cc1 | -0.0224 | 0.198 (inactive) | -1.53 (inactive) | -0.135 (inactive) | 0.676 | 1.29 (inactive) | 0.0467 | 0.19 | -0.342 | -0.0302
7 | CN(C)C(=O)[C@@]1(CCS(=O)(=O)c2ccccc2)COC(c2ccc(OCCCO)cc2)=N1 | 0.494 | -0.126 (inactive) | 1.45 (inactive) | 0.546 (inactive) | 3.63 | 0.199 (inactive) | -0.0258 | -0.252 | -0.136 | 0.36
8 | OCCCC1=CC(c2cccs2)N(Cc2cc3c(cc2Br)OCO3)CC1 (stereo not given) | 0.591 | -0.678 (inactive) | -1.05 (inactive) | -0.274 (inactive) | 1.17 | -0.414 (inactive) | 0 | 0.915 | 0.208 | -0.0304
9 | CN1C(=O)C2C=CC(C(O)C3CC=CCC3)N(N(c3ccccc3)c3ccccc3)C2C1=O (stereo not given) | -1.73 | 0.607 (inactive) | 1.7 (inactive) | 1.01 (inactive) | -0.0863 | -0.843 (inactive) | 0.639 | -0.264 | 0.0898 | -0.0823
10 | C=CCOC(=O)[C@H]1[C@@H]2C(=O)O[C@@H](c3ccccc3)[C@@H](c3ccccc3)N2[C@@H](c2ccc(OCCOC(=O)[C@H]3C[C@H]4C(=O)N[C@@H](CCCCNC(C)=O)C(=O)N4[C@H]3c3cccc(OCCO)c3)cc2)[C@]12C(=O)Nc1ccccc12 | 1.55 | 0.17 (inactive) | 1.11 (inactive) | 2.59 (inactive) | 3.05 | 0.272 (inactive) | -0.0865 | 0.664 | 0.879 | -0.0996
11 | C[C@H]1NC(=O)[C@@]23C(=O)N[C@@H](Cc4ccccc4)C2[C@H](C)[C@@]2(C)O[C@H]2C3/C=C/C/C=C\CNC(=O)[C@@H]2CCCN2C1=O (stereo not given in full) | -0.0905 | -0.185 (inactive) | -0.769 (inactive) | -1.52 (inactive) | 0.697 | 0.1 (inactive) | -0.166 | 1.15 | 1.01 | -0.139
12 | O=C1c2ccccc2[C@](Cc2ccccc2I)(C(=O)NCC(F)(F)F)[C@H](c2ccc(CO)cc2)N1Cc1ccccc1Cl | 1.53 | -0.893 (inactive) | -1.09 (inactive) | -1.29 (inactive) | 3 | -0.267 (inactive) | -0.0283 | 0.496 | 0.958 | -0.0409
13 | C[N+](C)(C)CCCC[C@@H]1NC(=O)[C@H]2C[C@@H](C(=O)NCCCCCCNC(=O)CS)[C@@H](c3cccc(OCCO)c3)N2C1=O | -0.452 | -0.173 (inactive) | 0.532 (inactive) | -0.0564 (inactive) | 2.01 | 0.154 (inactive) | -0.0766 | -0.33 | -0.837 | -0.268
14 | CC(C)=CCN[C@H](CO)c1ccccc1 | -0.198 | -0.613 (inactive) | -4.99 (inactive) | -1.32 (inactive) | 0.138 | -0.291 (inactive) | -0.236 | 0.346 | -0.0083 | -0.203
15 | O[C@@H](Cc1ccccc1)[C@H]1C2C=CCCC=C2CN1Cc1cccc(Cl)c1 (stereo not given in full) | 1.42 | -0.14 (inactive) | -2.92 (inactive) | -0.742 (inactive) | 1.17 | 1.35 (inactive) | -0.101 | 0.728 | 1.12 | -0.0039
16 | C=C(CC1([C@@H](NP(=O)(c2ccccc2)c2ccccc2)[C@H]2C[C@@H]2CCCC)CC1)c1ccccc1 | 0.759 | -0.254 (inactive) | 0.204 (inactive) | 3.83 (inactive) | 2.53 | -0.357 (inactive) | 0.153 | -0.591 | 0.418 | -0.0844
17 | C[C@@]1([C@@H](NC(=O)c2ccc(-c3ccccc3)cc2)c2ccc(Cl)cc2)C[C@H]1C1CCCCC1 | 0.497 | 0.823 (inactive) | -3.48 (inactive) | 1.6 (inactive) | 2.54 | -0.586 (inactive) | 0.101 | 0.118 | 0.73 | 0.302
18 | COC(=O)[C@@]1(CCC(=O)OC(C)(C)C)N=C(c2ccc(OCCCO)cc2)O[C@H]1c1ccccc1N=[N+]=[N-] | 1.28 | 0.0049 (inactive) | -0.786 (inactive) | 33.6 (active) | 1.83 | 0.817 (inactive) | -0.309 | 0.714 | 0.388 | -0.0828
